Screening results: PubChem BioAssay, National Center for Advancing Translational Sciences (NCATS)
The list is not random: actives were taken first. Their share in the collection is about 19%.
TDP1 cell noCPT: qHTS for Inhibitors of human tyrosyl-DNA phosphodiesterase 1 (TDP1): qHTS in cells in absence of CPT | DT40 Tdp1-/- hTDP1 cells, no CPT, ATP luminescence, 48 h | Potency, µM (doses to about 46.2 µM), without a hit: at the top dose activity change, negative = growth inhibition, usual class: inhibitors | 420,000 compounds, 15% hits | AID 686978, 2013; also: potency is read from the fitted curve at half-maximal effect; nearly all actives have a fitted effect of over 55% in size
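Chicken DT40 Tdp1-/- cells stably complemented with human TDP1 were seeded at 400 cells/well with DMSO in place of 20 nM camptothecin. After compound pinning, cells grew at least 48 hr at 37 °C; viability read by CellTiter-Glo luminescence.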
IL1B secr inh: blocks inflammasome-driven IL-1 beta release | THP-1 LPS/ATP IL-1B secretion, AlphaLISA, 16 h; hits give low values | activity change, % at 57.5 µM | 360,000 compounds, 4.7% hits | AID 743279; in the data active = activity change below about -50%; inconclusive = mostly about -30% to -49%
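THP-1 cells pretreated 1 hr with compounds (up to 57.5 uM final), then stimulated with LPS (250 ng/mL final) plus ATP (1.25 mM final); secreted IL-1B measured by AlphaLISA after 16 hr, decreased signal indicating inhibition.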
HT1080 IDH1KD tx: toxicity to HT-1080 IDH1 knockdown cells (counter line); Potency, µM (doses to about 46.1 µM), for inactives: at the top dose activity, negative = toxicity, usual class: cytotoxic; AID 686971; HT-1080 IDH1 knockdown viability, ATP luminescence, 48 h; 360,000 compounds, 2% hits;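 also: potency is read from the fitted curve at half-maximal effect; 0% = DMSO wells and -100% = cell-free medium wells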
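CellTiter-Glo luminescence after 48 h compound exposure at 37 degrees C of IDH1-knockdown HT-1080 cells in 5% FBS RPMI. %Activity scaled between DMSO wells and cell-free media wells, with curves fitted and assigned curve classes.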
TDP1 cell CPT: growth inhibition of DT40 Tdp1-/-;hTDP1 cells with camptothecin (screen for TDP1 inhibitors). Potency, µM (titrated, usually from 46.2 µM), for the others: top-dose activity change, negative = growth inhibition, hits mostly inhibitors. 420,000 compounds, 12% hits. chicken DT40 Tdp1-/-;hTDP1 cells + 20 nM CPT, ATP luminescence, 48 h; also: potency is read from the fitted curve at half-maximal effect; nearly all actives have a fitted effect of over 55% in size
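Chicken DT40 Tdp1-/- cells complemented with human TDP1, 400 cells/well, exposed to compounds plus 20 nM camptothecin for at least 48 h at 37 C; viability read as ATP content by CellTiter-Glo luminescence.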
HT1080NT lethal: kills 2HG-producing HT-1080-NT fibrosarcoma cells | Potency, µM (series often up to 46.1 µM), for inactives: top-dose activity, negative = less viability, usual class: cytotoxic | 360,000 compounds, 1.6% hits | HT-1080-NT fibrosarcoma viability, CellTiter-Glo ATP luminescence, 48 h;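 also: NT is the 2HG producing partner of a matched IDH1 knockdown line; potency is read from the fitted curve at half-maximal effect; 0% = DMSO-treated cells and -100% = media-only wells without cells; nearly all actives have a fitted effect of over 55% in size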
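Compounds were tested in concentration-response format on HT-1080-NT cells for 48 hours at 37 degrees C. Cell viability came from CellTiter-Glo luminescence; curves were classified by r2, response magnitude and activity.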
An asterisk follows results filed as active; ? = inconclusive; / = no result given; [ ] = remark or other dose. Unless noted, calls follow the shape of the dose curve; as a rule, active = well fitted curve in the direction sought with a large enough effect; inconclusive = small, poorly fitted or top-dose-only effect, or another doubt; inactive = no such curve, though single readings can be large; an effect the other way counts as inactive or inconclusive. Unless noted, % is scaled to controls: 0 for no effect and ±100 for the full control effect.

SMILES	TDP1 cell noCPT	IL1B secr inh	HT1080 IDH1KD tx	TDP1 cell CPT	HT1080NT lethal
CN1CCN2c3ccc(N)cc3CC3(C(=O)NC(=O)NC3=O)C2C1 (stereo not drawn)	0%	3	12%	-3%	14%
CCOC(=O)C12C(=O)OCC1C2c1ccccc1 (stereo not drawn)	-14%	34	16%	7%	22%
CCOC(=O)Cn1cc(C(=O)c2ccccc2)c2ccccc21	-33%	25	2%	3%	0%
O=C(CCc1ccccc1)N1C[C@H]2C[C@@H](C1)c1cccc(=O)n1C2	0%	17	4%	9%	3%
CC(=O)N1CC(=O)Nc2ccc(Cl)cc2C1c1ccccc1 (stereo not drawn)	-10%	21	7%	12%	13%
C[C@@H]1CN([C@H](C)CO)C(=O)c2c(c3ccccc3n2C)-c2ccccc2CO[C@H]1CN(C)C(=O)Cc1ccccc1	13µM*	-5	0%	23µM*	0%
c1ccc(C(c2ccccc2)c2ccncc2)cc1	21µM*	-27	0%	?	-9%
C=CCn1c(O)c(C(C)=NC(C)c2ccccc2)c(=O)[nH]c1=O (stereo not drawn)	16µM*	12	4%	?	0%
CSCCC(c1nnnn1C1CCCC1)N1CCC2(CC1)C(=O)NCN2c1ccccc1 (stereo not drawn)	?	-24	0%	?	-2%
O=C(Cn1ncc2c3ccccc3n(Cc3ccc(F)cc3)c2c1=O)N1CCC2(CC1)OCCO2	3.3µM*	-13	-12%	3.3µM*	-19%
CN(C)C(=O)Oc1ccc(Cl)c2ccccc12	-6%	-18	-1%	-1%	2%
Cc1ccc(OCC(=O)N2CCN(Cc3ccc(F)cc3)CC2)cc1	-22%	/	/	-10%	/
O=C1C(=O)c2ccccc2-c2ccccc21	0.58µM*	-108*	1.2µM*	0.52µM*	0.92µM*
Cc1ccc(-c2nc(CN3C(=O)CN=C(c4ccccc4Cl)c4cc(Cl)ccc43)c(C)o2)cc1	15µM*	/	/	16µM*	/
Cc1oc(-c2ccccc2)nc1CN1C(=O)CN=C(c2ccccc2)c2ccccc21	?	-14	-1%	18µM*	-1%
O=C1C(=O)c2cccc3cccc1c23	0.65µM*	5	6%	0.58µM*	0%
CNC(C)C#Cc1ccc2oc3cc(C)c(C)cc3c(=O)c2c1 (stereo not drawn)	15µM*	-64*	-25%	?	-19%
O=c1c2ccccc2nc(-c2ccccc2)n1-c1ccccc1O	?	45	-18%	?	-17%
NC(N)=NN=C(/C=C/c1ccc([N+](=O)[O-])o1)/C=C/c1ccc([N+](=O)[O-])o1	3µM*	/	/	3µM*	/
O=C1CN=C(c2ccccc2)c2cc(Cl)ccc2N1	-7%	-14	-1%	1%	-15%
Cc1nc(-c2ccc(-c3ccc(C(=O)N4CCc5cc6c(cc54)C4(CCN(C)CC4)CO6)cc3)c(C)c2)no1	6µM*	/	/	7.5µM*	/
O=C1NCN(c2ccccc2)C12CCN(C(c1ccccc1)c1nnnn1Cc1ccccc1)CC2 (stereo not drawn)	?	-13	?	?	-29%
CCCCCn1c(=O)c(C(=O)NC(C)c2ccccc2)c(O)c2ccccc21 (stereo not drawn)	21µM*	15	5%	?	13%
